From PubChem
ATXN2 expr inh: reduces ATXN2 reporter expression in HEK-293 cells; HEK-293 ATXN2-luciferase reporter, luminescence, 24 h; Potency, µM (top dose mostly 57 µM), for inactives: at the top dose activity change, negative = inhibition, actives largely listed as inhibitors; 360,000 tested, 0.72% active; AID 1745845; further: potency means the concentration at half of the fitted maximal effect; on the % scale 0 is the no-effect control and ±100 the full control effect; nearly all actives have a fitted effect of over 55% in size
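ATXN2-luciferase reporter cells (luciferase flanked by upstream and downstream ATXN2 gene portions) were treated 24 h at 37 °C with compounds at up to 57 uM. SteadyGlo luminescence gave expression; GF-AFC fluorescence gave viability.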
S2 tox: viability counter-screen for ATXN expression inhibitors; S2 cells (HEK-293 line with an ATXN2-luciferase reporter) viability, CellTiter-Fluor protease fluorescence, 24 h; Potency, µM (highest dose often 56.7 µM), most hits filed as cytotoxic; 400,000 tested, 0.49% active; AID 651635; further: potency means the concentration at half of the fitted maximal effect; nearly all actives have a fitted effect of over 40% in size
DRD3 agonist: D3 dopamine receptor (human) agonism. P35462. max activation, %. 410,000 tested, 0.58% active. D3R DiscoveRx beta-arrestin cells, luminescence, 90 min; in the data active means max activation above about 30%; further: 0% is about no effect
Target sequence (P35462 whole entry, looked up): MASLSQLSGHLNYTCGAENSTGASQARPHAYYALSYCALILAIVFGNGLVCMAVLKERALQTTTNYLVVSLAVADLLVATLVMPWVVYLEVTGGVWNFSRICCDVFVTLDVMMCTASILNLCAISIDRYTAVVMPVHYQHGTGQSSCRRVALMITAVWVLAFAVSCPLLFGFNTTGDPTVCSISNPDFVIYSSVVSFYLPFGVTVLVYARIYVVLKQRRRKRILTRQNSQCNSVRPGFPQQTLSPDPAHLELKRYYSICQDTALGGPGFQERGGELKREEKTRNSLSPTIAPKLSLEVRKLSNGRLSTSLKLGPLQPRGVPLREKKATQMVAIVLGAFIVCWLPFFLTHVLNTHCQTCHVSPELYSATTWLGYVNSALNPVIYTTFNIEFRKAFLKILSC
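Agonist mode: compounds and dopamine controls were applied to plated cells for 90 min at 37 degrees C after an overnight attachment at 1500 cells/well. Luminescent read-out followed 30 - 60 minutes at room temperature with DiscoveRx detection reagent.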
DRD3 antagonist: D3 dopamine receptor (human) antagonism | P35462 | D3R cells, DiscoveRx beta-arrestin luminescence, antagonist mode; active compounds read low | max response, negative = inhibition, % | 360,000 tested, 2.5% active; in the data active means max response below about -50%; inconclusive means no clear call, values can overlap the other calls; further: on the % scale 0 is the no-effect control and ±100 the full control effect
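Cells expressing the human receptor were seeded at 1500 cells/well, incubated overnight at 37 degrees C in 5% CO2, then exposed to library compounds with dopamine controls for 90 minutes at 37 degrees C before luminescent detection.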
IL1B secr inh: blocks inflammasome-driven IL-1 beta release | THP-1 LPS/ATP IL-1B secretion, AlphaLISA, 16 h; active compounds read low | activity change, % at 57.5 µM | 360,000 tested, 4.7% active | AID 743279; in the data active means activity change below about -50%; inconclusive means mostly about -30% to -49%; further: on the % scale 0 is the no-effect control and ±100 the full control effect
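THP-1 cells pretreated 1 hr with compounds (up to 57.5 uM final), then stimulated with LPS (250 ng/mL final) plus ATP (1.25 mM final); secreted IL-1B measured by AlphaLISA after 16 hr, decreased signal indicating inhibition.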
Integrin act MD: integrin-mediated muscular dystrophy alleviation activation. alpha7betagal myoblasts, beta-gal FDG fluorescence, 48 h. Potency, µM (highest dose often 38.3 µM), for inactives: top-dose activation, hits mostly activators. 350,000 tested, 0.064% active;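 further: potency means the concentration at half of the fitted maximal effect; 100% = response of the positive control SU9516; nearly all actives have a fitted effect of over 60% in size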
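Alpha7betagal+/- myoblasts (passage 13) were plated 16-24 hr, then exposed to compounds (1:260 dilution of DMSO stock) for 48 hours at 37C. After MPER lysis, β-galactosidase reporter activity was read as FDG fluorescence (ex 480/em 540) after 30 minutes.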
Numbers without * were called inactive; i = inactive; ? = inconclusive; nt = not tested or not shown; [ ] = dose if it differs, or a comment. Only some compounds are listed: those with a hit (about 7% of all), similar ones and a draw of the others. Unless noted, the call rests on the fitted dose curve; in most records, active means well fitted curve in the direction sought with a large enough effect; inconclusive means small, poorly fitted or top-dose-only effect, or another doubt; inactive means no such curve, though single readings can be large; an effect the other way counts as inactive or inconclusive.

SMILES	ATXN2 expr inh	S2 tox	DRD3 agonist	DRD3 antagonist	IL1B secr inh	Integrin act MD
O=C(/C=C/c1ccc(F)cc1)NNC(=O)CCN1CCN(Cc2ccccc2)CC1	-13%	i	-26	-19	-20	8%
O=C(NCc1ccccn1)c1ccc(NS(=O)(=O)c2cccc(Cl)c2)cc1	-10%	i	-15	-61*	-5	14%
Nc1nc(SCc2ccccc2)c2ncn(C3CCCO3)c2n1 (stereo not given)	11%	i	5	2	-10	12%
O=C1NC(=Nc2ccccc2)S/C1=C\c1cccn1-c1ccccc1	19%	?	-5	-70*	-5	4%
CCCCCCC(=O)Nc1cc2nc3c(nc2cc1C)c(=O)n(C)c(=O)n3C	7%	i	0	nt	nt	nt
COCCNc1nc(Nc2ccc(F)cc2)c2sccc2n1	-10%	i	-2	11	59	nt
COC(=O)c1ccc(C)c(NS(=O)(=O)c2ccc(OC)c(OC)c2)c1	-5%	i	-7	-70*	0	16%
Nc1c2c(nc3sc4c(c13)CCCC4)-c1ccccc1CC2	109%	i	8	12	-88*	-11%
COc1ccc(C(CCN2CCCC2)c2c(OC)cc(OC)c3c(-c4ccccc4)cc(=O)oc23)cc1 (stereo not given)	?	?	-16	12	-6	-23%
CCCCN(C(=O)CSc1nnc(Nc2ccc(C)c(C)c2)s1)c1c(N)n(Cc2ccccc2)c(=O)[nH]c1=O	51%	i	-10	0	-77*	8%
CCN(CC)Cc1c(C(=O)N/N=C/c2ccncc2)nnn1-c1nonc1N	-5%	i	-11	-19	44	-15%
COc1ccc(N2CCN(Cc3cc4c(cc3O)CCC4)CC2)cc1	-21%	?	-5	-87*	4	12%[7.66 µM]
O=C(Cn1nnc(-c2ccccc2NC(=O)C2CC2)n1)NC1CCCCC1	-5%	i	-2	20	13	4%
CC(NC(=O)C1CCN(CCOc2ccc(Cl)cc2)CC1)c1cccc2ccccc12 (stereo not given)	?	?	-17	-53*	?	nt
Cc1sc2ncnc(NC3CCN(Cc4ccccc4)CC3)c2c1C	-30%	i	-12	-75*	?	-23%
CC1CCCCN1Cc1nc2c(c(=O)n(C)c(=O)n2C)n1Cc1ccc(Br)cc1 (stereo not given)	9%	i	5	nt	nt	nt
Cc1ccc(C(=O)NCC(=O)NCc2cc(=O)n(C)c(=O)n2C)cc1C	3%	i	-4	15	48	25%
Cc1cc(N2CCN(c3ccc([N+](=O)[O-])c4cccnc34)CC2)c2ccccc2n1	?	?	8	-1	-94*	-28%
Cc1ccc(NC(=O)C2CCCN2S(=O)(=O)c2cccc3nsnc23)c(Br)c1 (stereo not given)	-24%	?	2	nt	nt	nt
CC1CCN(CCOCCOc2ccc(Cl)cc2Br)CC1	-27%	i	-28	-88*	?	-57%
COc1ccc(OCCCNCCc2ccccc2)cc1	-11%	i	-27	-52*	-24	-21%
COc1ccc(OCC(=O)N/N=C/c2cccc3cccnc23)cc1	?	i	3	-2	128	-43%
Cc1ccc(S(=O)(=O)N(C)C)cc1NC(=O)COC(=O)/C=C/c1ccc2ccccc2n1	31%	i	-10	-1	-106*	-39%
COCCN(C(=O)COC(=O)c1ccccc1Nc1ccccc1)c1c(N)n(Cc2ccccc2)c(=O)[nH]c1=O	?	?	6	-23	-53*	-28%
O=C(CC(c1ccco1)S(=O)(=O)c1ccccc1)c1ccc(F)cc1 (stereo not given)	9%	i	0	-10	?	-16%
SMILES	ATXN2 expr inh	S2 tox	DRD3 agonist	DRD3 antagonist	IL1B secr inh	Integrin act MD
CN(CC(=O)Nc1ccccc1Cl)C(=O)c1cc(=O)[nH]c2ccccc12	-9%	i	-18	0	13	6%
Cc1cccc2sc(N(CCN(C)C)C(=O)C3CCN(S(=O)(=O)c4cccs4)CC3)nc12	-7%	i	-12	-15	-61*	23%
COc1ccc(CCC(=O)Nc2cc(Cl)ccc2N2CCN(C)CC2)cc1	-20%	i	-6	8	?	-27%
CSc1ccc(CN2CCC(C)(Oc3cccc(F)c3)C2)cc1 (stereo not given)	-11%	i	-22	-92*	21	nt
O=c1c2ccccc2sn1-c1ccccc1	?	nt	-3	-98*	-101*	-71%
COc1ccc(Cl)cc1NC(=O)CN(C)C(=O)c1ccc(C)s1	39%	i	0	-5	23	-13%
CCOc1ccccc1NC(=O)CSc1nnnn1Cc1ccccc1	-14%	i	5	-59*	-4	-16%
Cc1ccc(-c2cc(NC(=O)CCl)n(-c3ccccc3)n2)cc1	?	?	1	?	-99*	-23%
CCN(CC)CC(O)COc1ccccc1C(=O)CCc1ccccc1 (stereo not given)	-15%	i	-26	-21	-13	1%
COC(=O)c1c(-c2ccc(OC)cc2)oc2ccc(-c3cc(OC)c(OC)c(OC)c3)cc12	?	?	35*	77	0	25%
CCOC(=O)[C@H]1[C@H]2COc3ccc(Br)cc3[C@@H]2N2C(=O)c3cc(OC)c(OC)cc3NC(=O)[C@@]12C	5%	i	5	6	?	-1%
Cc1ccc(C(=O)/C=C/c2cn(CC(O)CN3CCOCC3)c3ccccc23)cc1 (stereo not given)	-8%	i	3	-1	-82*	-36%
Cc1noc(C)c1C(=O)Nc1ccc(F)cc1	5%	i	4	7	-2	?
COc1cc2nc(N(CCN(C)C)C(=O)c3ccc4ccccc4c3)sc2cc1OC	-6%	i	-16	2	-13	31%
O=C(NCCCCNCCCNC(=O)c1ccccc1)c1ccccc1	-1%	i	-58	-51*	6	22%
CCn1nnnc1NCc1cccc(Cl)c1	-6%	i	4	1	10	-2%
CSc1ncc(Cl)c(C(=O)Nc2nnc(SC/C=C/c3ccccc3)s2)n1	0%	i	-2	-9	16	3%
Cc1nn(Cc2ccccc2)c(Cl)c1/C=C1\NC(=S)NC1=O	8%[11.3 µM]	?	3	-8	-64*	0%
